# Experimental data published in the supplement of paper PMC10849652.
# About 8,800 targets were measured; listed, in parts, are those with a hit and a random draw of the rest. About 0.5% of all pairs of compound and target were hits. Values without a mark were called inactive.
# Columns and labels:
# Test in all cases: log2 fold change, soluble protein after heating vs DMSO (PISA); higher = thermal stabilisation; K562 lysate, 10 uM; active = over 0.2 and 3.5 SD of the protein, either way, in both replicates (recomputed)
# [1] = compound: CS(=O)(=O)CCNCc1ccc(-c2ccc3ncnc(Nc4ccc(OCc5cccc(F)c5)c(Cl)c4)c3c2)o1 [lapatinib]
# How it was run: (§1)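 Pellets of K562 cells were dounce-homogenised in PBS pH 7.4 with 1 mM MgCl2, and the crude extract was held at 1 mg/mL protein for a 30 min treatment with 10 μM compound. Aliquots were heated for 3 min over 48°C-58°C and pooled before NP-40 was added to 0.5% at 4°C. The supernatant from 21,000xg for 90 min was quantified by TMTpro 16plex LC-MS/MS with channel sums equalised. Values are reported from duplicates as log-two fold change in thermal stability relative to solvent controls.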
# [2] = compound: CS(=O)(=O)N1CCN(Cc2cc3nc(-c4cccc5[nH]ncc45)nc(N4CCOCC4)c3s2)CC1 [pictilisib]
# How it was run: as §1
# [3] = compound: C[C@@H](Oc1cc(-c2cnn(C3CCNCC3)c2)cnc1N)c1c(Cl)ccc(F)c1Cl [crizotinib]
# How it was run: as §1
# [4] = compound: C[C@H](C1=CC=C(C=C1)C(=O)NC2=C3C=CNC3=NC=C2)N
# How it was run: as §1
# [5] = compound: C[C@H](Nc1ncnc2nc[nH]c12)c1cc2cccc(Cl)c2c(=O)n1-c1ccccc1 [duvelisib]
# How it was run: as §1
# [6] = compound: Cc1cc(Nc2cc(CN3CCOCC3)c3nc(C)c(Cc4ccc(Cl)cc4F)n3n2)n[nH]1 [gandotinib]
# How it was run: as §1
# [7] = compound: Cc1cc(Nc2cc(N3CCN(C)CC3)nc(Sc3ccc(NC(=O)C4CC4)cc3)n2)n[nH]1 [tozasertib]
# How it was run: as §1
# [8] = compound: Cc1ccc(-n2nc(C(C)(C)C)cc2NC(=O)Nc2ccc(OCCN3CCOCC3)c3ccccc23)cc1 [doramapimod]
# How it was run: as §1
# [9] = compound: Cc1ccc(NC(=O)c2ccc(CN3CC[C@H](N(C)C)C3)c(C(F)(F)F)c2)cc1Nc1nccc(-c2cncnc2)n1 [bafetinib]
# How it was run: as §1
# [10] = compound: Cc1cccc(CC(=O)N2CCc3c2ccc(-c2cn(C)c4ncnc(N)c24)c3F)n1
# How it was run: as §1
# [11] = compound: Cc1cn(-c2cc(NC(=O)c3ccc(C)c(Nc4nccc(-c5cccnc5)n4)c3)cc(C(F)(F)F)c2)cn1 [nilotinib]
# How it was run: as §1
# [12] = compound: Cc1nc(Nc2n[nH]c3c2CN(C(=O)N[C@H](CN(C)C)c2ccccc2)C3(C)C)c2sccc2n1
# How it was run: as §1
# [13] = compound: Cc1nc(Nc2ncc(C(=O)Nc3c(C)cccc3Cl)s2)cc(N2CCN(CCO)CC2)n1 [dasatinib]
# How it was run: as §1
# [14] = compound: Cc1ncc(-c2ccnc(Nc3ccc(S(C)(=O)=O)cc3)n2)n1C(C)C
# How it was run: as §1
# [15] = compound: Cn1cc(-c2ccc3c(c2)CCN3C(=O)Cc2cccc(C(F)(F)F)c2)c2c(N)ncnc21
# How it was run: as §1
# [16] = compound: Cn1cc(CNCC2CCN(c3ncc(C(=O)NO)cn3)CC2)c2ccccc21 [quisinostat]
# How it was run: as §1
# [17] = compound: Cn1cncc1[C@@](N)(c1ccc(Cl)cc1)c1ccc2c(c1)c(-c1cccc(Cl)c1)cc(=O)n2C [tipifarnib]
# How it was run: as §1
# [18] = compound: NC(=O)Nc1cc(-c2cccc(F)c2)sc1C(=O)N[C@H]1CCCNC1
# How it was run: as §1
# [19] = compound: NC(=O)c1cnc(N[C@@H]2CCCC[C@@H]2N)nc1Nc1cccc(-n2nccn2)c1
# How it was run: as §1
# [20] = compound: NC1(c2ccc(-c3nc4ccn5c(=O)[nH]nc5c4cc3-c3ccccc3)cc2)CCC1
# How it was run: as §1
# Sequence of UniProt Q8NFV4 (Q8NFV4 whole entry, looked up): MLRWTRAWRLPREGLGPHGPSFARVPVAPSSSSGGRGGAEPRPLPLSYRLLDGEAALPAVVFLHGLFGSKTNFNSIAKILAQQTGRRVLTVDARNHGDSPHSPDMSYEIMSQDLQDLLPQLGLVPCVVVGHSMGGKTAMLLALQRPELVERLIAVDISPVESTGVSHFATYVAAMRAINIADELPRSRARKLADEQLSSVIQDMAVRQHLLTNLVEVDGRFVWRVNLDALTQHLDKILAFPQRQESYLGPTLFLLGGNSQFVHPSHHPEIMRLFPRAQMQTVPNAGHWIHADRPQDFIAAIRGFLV
# Sequence of UniProt Q96P48 (Q96P48 whole entry, looked up): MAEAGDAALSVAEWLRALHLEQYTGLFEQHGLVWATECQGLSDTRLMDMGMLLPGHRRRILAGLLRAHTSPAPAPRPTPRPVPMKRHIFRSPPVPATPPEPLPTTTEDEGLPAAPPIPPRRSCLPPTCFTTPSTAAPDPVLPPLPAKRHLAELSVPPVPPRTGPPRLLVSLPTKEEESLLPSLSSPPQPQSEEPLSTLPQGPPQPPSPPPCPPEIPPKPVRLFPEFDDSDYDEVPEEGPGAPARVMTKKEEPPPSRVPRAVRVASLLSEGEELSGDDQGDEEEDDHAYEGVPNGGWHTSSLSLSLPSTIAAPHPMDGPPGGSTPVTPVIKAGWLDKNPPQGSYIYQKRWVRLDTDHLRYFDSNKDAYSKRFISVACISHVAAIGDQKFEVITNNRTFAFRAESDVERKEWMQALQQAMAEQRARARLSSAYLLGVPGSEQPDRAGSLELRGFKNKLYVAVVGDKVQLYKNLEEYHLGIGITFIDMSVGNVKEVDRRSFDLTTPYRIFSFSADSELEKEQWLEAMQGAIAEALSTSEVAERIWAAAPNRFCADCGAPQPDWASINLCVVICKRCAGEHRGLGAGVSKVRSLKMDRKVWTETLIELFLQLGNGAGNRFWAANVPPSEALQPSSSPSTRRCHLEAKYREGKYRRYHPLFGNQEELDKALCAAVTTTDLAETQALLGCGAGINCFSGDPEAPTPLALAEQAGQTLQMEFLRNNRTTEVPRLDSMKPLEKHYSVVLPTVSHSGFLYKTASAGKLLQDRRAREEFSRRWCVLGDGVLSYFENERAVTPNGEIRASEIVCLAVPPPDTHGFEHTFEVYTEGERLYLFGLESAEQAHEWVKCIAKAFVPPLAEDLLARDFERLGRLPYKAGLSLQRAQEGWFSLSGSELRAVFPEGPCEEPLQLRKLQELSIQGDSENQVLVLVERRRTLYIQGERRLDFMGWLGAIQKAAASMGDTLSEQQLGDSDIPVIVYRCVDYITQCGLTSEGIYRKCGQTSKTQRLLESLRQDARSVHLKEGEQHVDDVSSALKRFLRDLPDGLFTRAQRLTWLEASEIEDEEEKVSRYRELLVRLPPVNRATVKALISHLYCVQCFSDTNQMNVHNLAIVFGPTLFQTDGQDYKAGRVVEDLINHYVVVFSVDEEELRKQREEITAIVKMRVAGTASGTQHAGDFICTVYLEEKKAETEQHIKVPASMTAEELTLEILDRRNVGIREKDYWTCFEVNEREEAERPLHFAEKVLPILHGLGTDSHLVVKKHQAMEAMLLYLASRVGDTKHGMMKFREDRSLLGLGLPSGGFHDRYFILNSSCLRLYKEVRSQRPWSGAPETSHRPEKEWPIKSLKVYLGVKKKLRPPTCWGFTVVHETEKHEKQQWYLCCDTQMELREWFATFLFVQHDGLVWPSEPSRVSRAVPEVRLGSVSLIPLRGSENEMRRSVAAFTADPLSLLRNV
# Sequence of UniProt O75843 (O75843 whole entry, looked up): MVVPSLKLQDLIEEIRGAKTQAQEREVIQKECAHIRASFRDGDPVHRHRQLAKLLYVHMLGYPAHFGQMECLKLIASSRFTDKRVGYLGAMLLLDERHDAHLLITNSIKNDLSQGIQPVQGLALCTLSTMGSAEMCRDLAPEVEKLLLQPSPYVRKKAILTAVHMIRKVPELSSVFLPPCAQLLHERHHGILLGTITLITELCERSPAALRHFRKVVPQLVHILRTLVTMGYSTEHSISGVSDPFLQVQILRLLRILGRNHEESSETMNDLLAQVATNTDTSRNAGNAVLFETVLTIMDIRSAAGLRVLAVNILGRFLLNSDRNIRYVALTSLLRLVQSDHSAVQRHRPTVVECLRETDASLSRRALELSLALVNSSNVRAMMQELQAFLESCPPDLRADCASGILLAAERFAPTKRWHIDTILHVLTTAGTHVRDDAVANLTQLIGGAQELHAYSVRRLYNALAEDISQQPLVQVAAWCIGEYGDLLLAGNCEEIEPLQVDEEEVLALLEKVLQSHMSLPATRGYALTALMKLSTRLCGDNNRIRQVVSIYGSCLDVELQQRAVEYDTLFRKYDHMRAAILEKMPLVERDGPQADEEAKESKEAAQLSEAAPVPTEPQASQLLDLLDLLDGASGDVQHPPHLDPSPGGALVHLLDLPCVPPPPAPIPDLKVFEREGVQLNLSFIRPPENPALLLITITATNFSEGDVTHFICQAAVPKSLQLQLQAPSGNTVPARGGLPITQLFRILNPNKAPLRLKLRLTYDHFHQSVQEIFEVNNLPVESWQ
# Sequence of UniProt P16219 (P16219 whole entry, looked up): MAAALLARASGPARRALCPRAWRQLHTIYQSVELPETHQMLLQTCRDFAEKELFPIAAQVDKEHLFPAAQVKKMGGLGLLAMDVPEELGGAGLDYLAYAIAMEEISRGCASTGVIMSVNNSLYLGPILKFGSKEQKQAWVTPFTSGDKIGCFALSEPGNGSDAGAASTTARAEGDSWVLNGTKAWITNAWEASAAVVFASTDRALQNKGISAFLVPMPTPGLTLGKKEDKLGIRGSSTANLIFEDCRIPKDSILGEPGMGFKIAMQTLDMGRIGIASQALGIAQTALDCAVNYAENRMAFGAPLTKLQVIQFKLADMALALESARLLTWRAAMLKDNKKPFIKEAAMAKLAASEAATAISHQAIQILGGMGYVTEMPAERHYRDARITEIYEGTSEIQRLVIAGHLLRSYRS
# Sequence of UniProt P55263 (P55263 whole entry, looked up): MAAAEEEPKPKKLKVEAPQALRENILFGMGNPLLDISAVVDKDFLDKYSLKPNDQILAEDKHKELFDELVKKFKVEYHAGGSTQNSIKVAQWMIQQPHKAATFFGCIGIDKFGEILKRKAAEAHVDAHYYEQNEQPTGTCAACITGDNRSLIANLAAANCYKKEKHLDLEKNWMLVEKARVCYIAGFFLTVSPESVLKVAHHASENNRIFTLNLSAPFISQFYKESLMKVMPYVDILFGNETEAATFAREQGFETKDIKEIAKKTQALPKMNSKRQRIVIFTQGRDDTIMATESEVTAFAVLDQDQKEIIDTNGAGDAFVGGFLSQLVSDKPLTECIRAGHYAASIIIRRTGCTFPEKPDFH
# Sequence of UniProt Q9UJX3 (Q9UJX3 whole entry, looked up): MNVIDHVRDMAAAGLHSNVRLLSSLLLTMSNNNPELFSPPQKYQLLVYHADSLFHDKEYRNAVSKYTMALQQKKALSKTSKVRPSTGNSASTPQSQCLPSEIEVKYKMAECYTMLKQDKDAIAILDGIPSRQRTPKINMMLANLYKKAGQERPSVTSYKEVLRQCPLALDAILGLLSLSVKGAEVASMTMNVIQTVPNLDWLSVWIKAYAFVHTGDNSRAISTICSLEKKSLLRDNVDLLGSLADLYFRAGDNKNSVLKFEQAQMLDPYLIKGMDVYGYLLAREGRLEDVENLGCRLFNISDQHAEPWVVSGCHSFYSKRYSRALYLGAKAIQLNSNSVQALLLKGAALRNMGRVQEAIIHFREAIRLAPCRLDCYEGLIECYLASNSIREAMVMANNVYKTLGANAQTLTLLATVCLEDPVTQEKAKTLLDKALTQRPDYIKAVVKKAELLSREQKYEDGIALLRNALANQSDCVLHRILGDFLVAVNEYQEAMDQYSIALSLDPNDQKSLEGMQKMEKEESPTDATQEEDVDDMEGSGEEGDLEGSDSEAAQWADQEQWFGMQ
# Sequence of UniProt P54886 (P54886 whole entry, looked up): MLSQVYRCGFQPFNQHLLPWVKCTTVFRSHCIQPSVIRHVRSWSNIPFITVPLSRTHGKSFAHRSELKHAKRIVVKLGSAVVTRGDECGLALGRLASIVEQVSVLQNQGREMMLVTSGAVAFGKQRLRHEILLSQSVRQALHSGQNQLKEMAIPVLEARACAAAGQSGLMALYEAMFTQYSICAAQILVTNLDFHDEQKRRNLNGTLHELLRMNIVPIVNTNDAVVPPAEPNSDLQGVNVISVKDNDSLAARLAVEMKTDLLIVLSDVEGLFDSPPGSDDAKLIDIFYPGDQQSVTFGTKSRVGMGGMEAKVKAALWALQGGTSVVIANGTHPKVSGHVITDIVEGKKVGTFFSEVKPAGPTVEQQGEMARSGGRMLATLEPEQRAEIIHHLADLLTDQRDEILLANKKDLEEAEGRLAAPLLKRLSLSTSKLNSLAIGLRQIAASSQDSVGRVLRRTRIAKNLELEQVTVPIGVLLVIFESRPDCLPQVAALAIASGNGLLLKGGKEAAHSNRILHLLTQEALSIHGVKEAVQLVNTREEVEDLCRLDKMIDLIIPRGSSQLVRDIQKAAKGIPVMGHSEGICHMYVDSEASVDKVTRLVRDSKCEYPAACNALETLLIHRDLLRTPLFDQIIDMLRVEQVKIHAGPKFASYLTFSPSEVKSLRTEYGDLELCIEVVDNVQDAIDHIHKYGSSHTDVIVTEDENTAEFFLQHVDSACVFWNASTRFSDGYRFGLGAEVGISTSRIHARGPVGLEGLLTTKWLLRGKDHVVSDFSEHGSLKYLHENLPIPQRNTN
Target,log2 fold change [1],log2 fold change [2],log2 fold change [3],log2 fold change [4],log2 fold change [5],log2 fold change [6],log2 fold change [7],log2 fold change [8],log2 fold change [9],log2 fold change [10],log2 fold change [11],log2 fold change [12],log2 fold change [13],log2 fold change [14],log2 fold change [15],log2 fold change [16],log2 fold change [17],log2 fold change [18],log2 fold change [19],log2 fold change [20]
AP5B1 (UniProt Q2VPB7),0.095,-0.046,0.069,0.034,-0.012,-0.092,-0.028,0.272,-0.056,0.047,0.001,-0.033,0.065,-0.053,-0.072,-0.027,-0.087,0.324 (active),-0.023,-0.036
AP1G2 (UniProt O75843),0.068,-0.008,-0.095,-0.049,-0.02,0,-0.02,-0.004,0.026,0.039,-0.013,-0.046,-0.081,-0.019,0.048,-0.006,0.063,0.005,-0.012,-0.125
ARAP1 (UniProt Q96P48),-0.022,-0.046,-0.065,-0.03,-0.002,0.014,-0.005,0.063,-0.016,0.034,-0.009,-0.029,-0.036,-0.032,0.013,-0.072,-0.041,0.029,0.006,0.003
ANAPC7 (UniProt Q9UJX3),-0.017,0.002,-0.029,-0.009,-0.018,-0.042,-0.019,0.023,-0.036,0.002,-0.004,-0.006,-0.004,0.008,0.02,-0.054,-0.019,0.03,0,-0.018
ALDH18A1 (UniProt P54886),-0.052,-0.063,-0.034,0.001,-0.017,-0.064,0.002,0.047,-0.006,0.018,0,-0.023,-0.027,-0.004,0.007,-0.06,-0.001,0.025,0.023,-0.019
ADK (UniProt P55263),0.154,0.169,0.235,-0.007,0.059,0.532 (active),-0.005,0.014,0.292,-0.064,-0.028,0.075,0.463,0.046,-0.005,-0.062,0.324,-0.023,-0.015,0.016
ACADS (UniProt P16219),-0.004,-0.018,-0.027,-0.026,-0.003,0.016,-0.013,0.008,0.037,0.034,0.278 (active),-0.04,-0.002,-0.025,0.033,-0.009,-0.018,0.032,0.01,0.017
ABHD11 (UniProt Q8NFV4),0.024,0.033,-0.019,-0.121,0.028,0.853 (active),0.081,-0.034,0.009,0.05,-0.001,-0.021,-0.005,-0.044,0.079,0.081,0.042,-0.016,0.04,-0.003
